Experimental findings from PubChem BioAssay AID588405 (Sanford-Burnham Center for Chemical Genomics, 2011) are described below.

“And” between values parts separate entries of the source, which are not always exact repeats. Equal values may be shown once. In all, about 360,000 compounds went through this assay and about 6,200 (1.7%) were called active. This is one part of a sample in which actives are shown more often than they occur.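 How the source made its calls: active means inhibition of at least 50% at 20 µM; inactive means the rest.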

A short description of this assay: Peg3 promoter-driven luciferase inhibitors, primary screen, cell-based, HeLa, luciferase luminescence (AID 588405). The note with it: HeLa PEG-Prom luciferase reporter, overnight, at 20 µM, active compounds read high. (In general: Reporter assays use an easily measured gene product as a stand-in for the process of interest.)
The inhibition is the drop in the measured response relative to a control, in per cent. For the molecule `CC(=O)OC1C2(CC3N4C(=O)C5(CO)SSC4(CC31O)C(=O)N5C)OC(C)C(C)(C)C2=O` (centres undefined), the inhibition was 99.3% (active).

Turning to `COc1ccc(NC(=O)N2Cc3ccccc3-n3nncc3C2)cc1`, the inhibition was 7.2% (inactive). With `CCN1C(=O)NC(=O)C2(CCCC2)C1=O` the figure was -7.97% (inactive); with `O=C1C2(Cl)C3(Cl)C4(Cl)C(Cl)(Cl)C5(Cl)C3(Cl)C1(Cl)C5(Cl)C24Cl` (centres undefined), 86.1% (active); with `Cc1ccc(C)c(NC2=NCCCS2)c1`, 4.99% (inactive). To `CCCOC(=O)C1C2c3ccccc3C(c3ccccc32)C1C(=O)O` (centres undefined) belongs 12.7% (inactive); to `COc1ccc(-n2nnnc2C(c2cccc3ccccc23)N2CCC(n3c(=O)[nH]c4ccccc43)CC2)cc1` (centres undefined), 50.2% (active).

Turning to `O=C1NC(=O)N(c2ccc(F)cc2)C(=O)/C1=C/c1ccc2c(c1)CCCN2Cc1ccccc1`, the inhibition is 12.7% (inactive). As for `CCCCCn1c(=O)c(C(=O)NCc2ccccn2)c(O)c2ccccc21`, the inhibition was 15.5% (inactive). With `COC(=O)C1=C(c2ccc3ccccc3c2)C[C@@H]2CC[C@H]1N2C(=O)NCCO`, the inhibition was -5.4% (inactive). To `CC(=O)c1ccc(OC(NC(=O)Cc2ccccc2)C(Cl)(Cl)Cl)cc1` (centres undefined) belongs -5.19% (inactive); to `CN(C)c1nc(N(C)C)nc(N(C#N)CCCl)n1`, -5.34% (inactive); to `CN(C)CC1Oc2ccccc2OC1(O)c1ccccc1` (centres undefined), 103% (active). `CN1CCN(Cc2ccccc2C(F)(F)F)CC1`: the inhibition was -6.7% (inactive). As to `C[C@H]1CN([C@@H](C)CO)C(=O)CCCn2nncc2CO[C@H]1CN(C)C(=O)Oc1cccc2ccccc12`, the inhibition is 9.28% (inactive). For `O=C(NC(=S)N1C[C@H]2C[C@H](C1)c1cccc(=O)n1C2)c1ccc(F)cc1`, the inhibition was 10.8% (inactive). With `CC1(C)Cc2c(C#N)c(N3CCNCC3)nc(-c3ccco3)c2CS1` the figure was 78.3% (active); with `OC1/C(=C/c2ccc(C(F)(F)F)cc2)N2CCC1CC2` (centres undefined), -51.4% (inactive).

Turning to `c1ccc(N2Cc3ccccc3-n3nncc3C2)nc1`, the inhibition was -7.56% (inactive). With `COC1C(O)C(C)OC(OC2CCC3(C=O)C(CCC4C3CCC3(C)C(C5=CC(=O)OC5)CCC43O)C2)C1O` (centres undefined) the figure was 105% (active).

`O=[N+]([O-])c1ccc(C2C3C(c4ccccc4)=NC4(CCCCC4)N32)cc1` (centres undefined): the inhibition is 23.4% (inactive). For the molecule `CC12CCC(O)CC1CCC1C2CCC2(C)C(C(=O)CC(O)C(F)(F)F)CCC12` (centres undefined), the inhibition is -18.9% (inactive). With `Fc1ccc(C2N3CCCN23)cc1` (centres undefined) the figure was 2.08% (inactive); with `COc1ccccc1N=C1SCCCN1C`, 4.44% (inactive); with `COC(=O)C1=C(c2ccc(F)cc2OCc2ccccc2)C[C@@H]2CC[C@H]1N2C(=O)NCc1ccc(C(C)(C)C)cc1`, 14.9% (inactive). Turning to `CCOc1ccc(CN(CCCl)CCCl)cc1C(=O)OC`, the inhibition was 21.9% (inactive). `COP(=O)(OC)C(NC(=O)c1ccc(C)cc1)C(Cl)(Cl)Cl` (centres undefined): the inhibition is -13.6% (inactive). With `CC(CC(C#N)(c1ccccc1)c1ccccc1)N1CCCCC1` (centres undefined) the figure was -0.65% (inactive). With `O=C1NC(=O)N(CCc2ccc(F)cc2)C(=O)/C1=C/C=C/c1ccccc1` the figure was 90.6% (active). With `Cc1cc2ccccn2c1C(C[N+](=O)[O-])c1c(F)cccc1Cl` (centres undefined) the figure was 38.7% (inactive); with `CC1CC=CCC12C(=O)NC(=S)NC2=O` (centres undefined), 4.94% (inactive).

As to `CCOc1ccc(-c2cc(C)[n+](CCN(CC)CC)c(-c3ccc(OCC)cc3)c2)cc1`, the inhibition is 53.3% (active). Take `Cc1cc(-c2ccc(N)c(C)c2)ccc1N`: the inhibition was -45.4% (inactive). Regarding `CC(Cc1ccccc1)NCCC(c1ccccc1)c1ccccc1` (centres undefined), the inhibition was 69.5% (active). Consider `Cc1ccc(Cn2nnnc2CN2CCC(n3nnc4ccccc43)CC2)cc1`, for which the inhibition is 16.7% (inactive). As for `Nc1ccc([N+](=O)[O-])cc1`, the inhibition was -3.82% (inactive). As for `CC(C)N(CC#CCC1(O)c2ccccc2-c2ccccc21)C(C)C`, the inhibition is -15.7% (inactive). Take `Cc1cc(OCc2cc(C(=O)O)oc2C)c2c3c(c(=O)oc2c1)CCCC3`: the inhibition was 0.36% (inactive). Take `C=CCn1c(O)c(/C=N/N2CCOCC2)c(=O)[nH]c1=S`: the inhibition is -0.23% (inactive).

On to `CCN(CC)C(=O)c1ccc(NC(=O)c2cc(-n3cnnc3)ccc2Cl)cc1`, for which the inhibition is 5.1% (inactive). To `CCCCCCCCCCCCn1ccc(=N)cc1` belongs 72.5% (active); to `CC1C2Cn3c(nc4ccccc43)C1N(C)O2` (centres undefined), -2.57% (inactive). In the case of `C[C@]12CC[C@H](O)C[C@H]1CC[C@@H]1C2CC[C@]2(C)[C@@H](C3=CC(=O)OC3)[C@@H](O)C[C@]12O` (some centres undefined), the inhibition is 112% (active).

On to `O=P(OC1=CCCCC1)(c1ccccc1)c1ccccc1`, for which the inhibition is 8.64% (inactive). To `CC1=C(C(=O)Nc2ccccc2)S(=O)(=O)CCO1` belongs 9.24% (inactive). With `COc1ccc(C(=O)CC2C(=O)N(C)C(=O)N(C)C2=O)cc1` the figure was 13.1% (inactive); with `COc1ccc(N=Cc2c(O)n(C)c(=O)[nH]c2=O)cc1`, -20.6% (inactive). With `CC(=O)Nc1ccccc1C(=O)OCC(=O)c1cccc2ccccc12` the figure was -26.1% (inactive).

Consider `COc1cccc(C(c2nnnn2-c2ccc3c(c2)OCCO3)N2CCC3(CC2)C(=O)NCN3c2ccccc2)c1OC` (centres undefined), for which the inhibition is 45.9% (inactive). With `CN(C)C(=O)Oc1cc(OC(=O)N(C)C)cc(C(O)CNC(C)(C)C)c1` (centres undefined) the figure was 4.25% (inactive) and -0.27% (inactive). To `O=c1[nH]c2ccccc2n1C1CCN(C(c2ccnc3ccccc23)c2nnnn2Cc2ccccc2)CC1` (centres undefined) belongs 60.1% (active); to `CCN1c2nc3c(C)cccn3c(=O)c2CC2(C(=O)N(C)C(=O)N(C)C2=O)C1C` (centres undefined), 4.11% (inactive). With `c1cc2c(cc1C1OCC3C(c4ccc5c(c4)OCO5)OCC13)OCO2` (centres undefined) the figure was -66.8% (inactive); with `CCN1CCN(Cc2cc(OC)c3c(c2)OCO3)CC1`, 14.7% (inactive). For the molecule `O=C(CSC1c2ccccc2-c2ccccc21)N/N=C/c1ccccc1`, the inhibition was 28.7% (inactive). Take `C[C@]12CCC3C(CC[C@H]4[C@H](O)[C@H](O)CC[C@]34C)C1CC[C@@H]2O` (some centres undefined): the inhibition is 0.2% (inactive). To `O=C(OCCN1CCOCC1)C1(c2ccccc2)CCCC1` belongs 6.31% (inactive); to `CSCCC(c1nnnn1C(C)(C)C)N1CCC(n2c(=O)[nH]c3ccccc32)CC1` (centres undefined), 17.6% (inactive). With `CC1=C2C(=O)C3C(CC=C4CC(OC5OC(O)C(O)C(O)C5CO)CCC43C)C2CCC12OC1CC(C)CNC1C2C` (centres undefined) the figure was -7.24% (inactive).
